Here are results for 1 molecule from the supplement of paper PMC8728848.

This excerpt belongs to a sample that is enriched for the strongest signals.

Holding throughout (assay): glycan array binding signal (z-score within array); higher = stronger binding
Common to all, as to settings: glycan notation: IUPAC condensed, linker removed

The target of one test is Fuc(a1-2)Gal. The essentials: (§1)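 The Consortium for Functional Glycomics database supplied 3228 glycan arrays, of which those lacking an available protein sequence were dropped. The binding signal, a within-array Z-score, was averaged across arrays of the same protein sequence and across linkers. Negative scores can be read as non-binding.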
The target of a further test is Fuc(a1-2)Gal(b1-3)GlcNAc. The essentials:
as §1

Test [1] has as its target Fuc(a1-2)Gal(b1-4)[Fuc(a1-3)]GlcNAc. In a few lines:
as §1

For test [2], the target named is Fuc(a1-3)[Gal(b1-4)]GlcNAc. The essentials: as §1
Test [3] has as its target Fuc(a1-3)[Gal3S(b1-4)]Glc6S. The essentials: as §1
Test [4] deals with Fuc(a1-3)[Gal3S(b1-4)]GlcNAc6S. The essentials: as §1
A further test addresses Fuc(b1-3)GlcNAc. In a few lines:
as §1

For a further test, the target named is Gal(b1-3)Gal. The essentials: as §1
In test [5] the target is Gal(b1-4)GlcNAc(b1-6)GalNAc. In a few lines:
as §1

For another test, the target named is Gal3S(b1-4)GlcNAc. The essentials:
as §1

A further test deals with Gal3S6S(b1-4)GlcNAc6S. In a few lines:
as §1

A further test addresses Gal4S(b1-4)GlcNAc. In a few lines:
as §1

Another test has as its target Gal6S(b1-4)Glc6S. The essentials: as §1
Test [6] concerns the target GlcNAc(b1-3)Gal(b1-3)GalNAc. In a few lines:
as §1

The next test addresses Man(a1-3)[Man(a1-6)]Man. In a few lines: as §1
Test [7] has as its target Neu5Ac9Ac(a2-6)Gal(b1-4)GlcNAc. In a few lines:
as §1

B1: Fap1 (Streptococcus parasanguis) (protein)
chain: KATSKGTEEKQDSVRENLDKMISEAEVLNDMAARKLITLDAEQQLELMKSLVATQSQLEATKNLIGDPNATVADLQIAYTTLGNNTQALGNELIKLNPNGQIYAVLNNTEASRAATLRSTTTGTKTTFTISDFSNGGTQYYWAGGNANNLKNPISSISAVYDSATGKISWTVEYDPTTILKSPALKTLKTYTGIYIDTSSDSKLSTPTNVLIDGAATNPVTNFYGNGSKGIEYVSKGTTKGVTKHTITFDTAFSGRANDLADLEIKMLAATTLSDPHFYEDGSKGNYGRYNGQTAPYVIANDSGTAIGGYQVSGVNADSIPSDTT
B1: the “glycan array binding signal (z-score)” value in the test with Fuc(a1-2)Gal amounted to 1.54; in the test with Fuc(a1-2)Gal(b1-3)GlcNAc, 0.203; in [1], 0.342; in [2], 0.377; in [3], 0.012; in [4] it was 2.23. For the same molecule, the “glycan array binding signal (z-score)” value with Fuc(b1-3)GlcNAc is 0.144; with Gal(b1-3)Gal, -0.318; in test [5] it was 0.546; with Gal3S(b1-4)GlcNAc, -0.22; in the test with Gal3S6S(b1-4)GlcNAc6S it was 1.8; with Gal4S(b1-4)GlcNAc, 1.82. The “glycan array binding signal (z-score)” value with Gal6S(b1-4)Glc6S was -0.521; in test [6], 2.08; with Man(a1-3)[Man(a1-6)]Man it was 0.624; in test [7], 0.638.
